# Laboratory results reported in publication PMC5540273 (PLoS ONE, 2017).
# Key:
# [1] = tested on: MELK
# [2] = tested on: T1, MINK
# T1 construct: gene MINK1
# [3] = tested on: MKNK2
# [4] = tested on: T2, MST1
# T2 construct: gene STK4
# [5] = tested on: NEK2
# [6] = tested on: PAK3
# [7] = tested on: NLK
# 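Also: kd values determined as follow-up on hits from a single-replicate KINOMEscan panel screen.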
compound,measurement,setting,value
O=c1cc(N2CCOCC2)nc2n(Cc3cccc(Cl)c3Cl)c3ccccc3n12 [GSK2299009],Kd,[1],> 10000 nM
NS(=O)(=O)c1cccc(N/C=C2\C(=O)Nc3ccc(S(=O)(=O)Cc4c(Cl)cccc4Cl)cc32)c1 [GSK398099],Kd,[2],790 nM
CC(C)c1cc(-c2ccc3c(N)n[nH]c3c2)nc(N)n1 [GSK2250882],Kd,[3],160 nM
CNC(=O)c1ccc(C)c(-n2c(C)cc(OCc3ccc(F)cc3F)c(Br)c2=O)c1,Kd,[3],> 10000 nM
COc1cccc(C2=C(Nc3cc(Cl)c(O)c(Cl)c3)C(=O)NC2=O)c1 [SB-390767],Kd,[4],1800 nM
same,Kd,[5],> 10000 nM
same,Kd,[6],> 10000 nM
Nc1nccc(-c2c(-c3ccc(F)cc3)ncn2C2CCN(Cc3ccccc3)CC2)n1 [SB-219980],Kd,[7],140 nM
